Measured values: PubChem BioAssay (NCATS)
Active and inactive are the calls of the source. Calls come from the whole dose curve; as a rule, active = well fitted inhibition curve with a large enough effect; inconclusive = small, poorly fitted or top-dose-only effect; inactive = flat fitted curve, though single readings scatter. *1 amine or outer side, *2 acyl side, *3 side chain or, on linkers, in order; H or OH if unused. Where a SMILES comes first, the peptide text is derived from it. [ ]: non-standard residue; d: D form. The star is where a group is joined. X13 = O=C(C(CC(O)CO)O[*:1])[*:2]; NMeV = CN[CH](C(=O)O)C(C)C; βNA = c1ccc2cc(N*)ccc2c1; Cbz = O=C(OCc1ccccc1)*; NMeA = CN[CH](C)C(=O)O; βAla = NCCC(=O)O

biological target: Luciferin 4-monooxygenase (Photinus pyralis) (UniProt P08659); assay: Primary firefly luciferase (FLuc) qHTS assay for identification of artifact compounds. (AID 1845220); conditions: purified firefly luciferase, luminescence, 5 min; series mostly up to 54.1 µM; activity change, negative = inhibition: at the top concentration; note: nearly all actives have a fitted effect of over 60% in size
Source text: PI: Alexander Tropsha Ph.D.
UNC Eshelman School of Pharmacy
University of North Carolina, Chapel Hill, North Carolina
Hits from high-throughput screening (HTS) of chemical libraries are often false positives due to their interference with the assay detection technology. In response to this problem, we generated the largest publicly available library of chemical liabilities and developed a free webtool to predict HTS artifacts, both of which are described herein. More specifically, we generated, curated, and integrated HTS datasets for thiol reactivity, redox activity, and luciferase (firefly and nano) activity. Using these curated datasets, we developed and validated several Quantitative Structure-Interference Relationship (QSIR) models to predict nuisance behavior. […] These models were employed for virtual profiling of the National Center for Advancing Translational Science's (NCATS) in-house library, and 256 compounds for each assay were selected for the experimental validation of nuisance behavior. The BA for these external predictions ranged from 58 to 78% for compounds within the applicability domains of the models. […] The models developed in this study, along with aggregation models previously developed by our group (SCAM Detective) were implemented in "Liability Predictor," an online tool which may be used as part of chemical library design or for triaging HTS hits. Both the models and the curated datasets are publicly available at https://liability.mml.unc.edu/.
SEQUENCE No. (e.g., 1, 2, 3, etc.); […] (e.g., Cells, Incubation, Reagent, etc.); VALUE; DESCRIPTION.
1; Reagent; 3 uL; Luciferase substrate mixture.
2; Compounds and control; 16 nL; Kalypsis pin tool (Wako USA) equipped with a 1536-well pin head.
4; Reagent; 1 uL; Luciferase enzyme.
6; Detection; Luminescence, ViewLux microplate reader.
NOTES (numbers refer to Sequence numbers above)
1. 3 uL of luciferase substrate mixture containing D-luciferin and ATP (final concentrations of 10 uM and 10 uM, respectively) in assay buffer (10 mM Mg-acetate, 0.01% Tween-20, 0.05% bovine serum albumin, 50 mM Tris acetate, pH 7.6) was dispensed into all wells of a 1536-well assay plate (solid-bottom white plate; Greiner Bio One, Monroe, NC).
2. A Wako Pin-tool (Wako Automation, Richmond, VA) was used to transfer 16 nL of compounds (consisting of 7-plates in qHTS format, final concentration range 18.3 nM to 114 uM) or control PTC124 (final concentration range 1.22 nM to 40 uM).
3. 15 min. incubation at room temperature protected from light.
4. 1 uL of luciferase enzyme (final concentration 10 nM, Photinus pyralis luciferase) or buffer was dispensed for a final assay volume of 4 uL.
5. Plates were centrifuged (121xg, 15 seconds) and incubated for 5 minutes.
6. Samples were read for luminescence on a ViewLux CCD imager (PerkinElmer). Data were normalized to no-enzyme (0% activity) and no-inhibitor (DMSO; 100%) controls and the resulting percent inhibition data were fitted to a 4-parameter Hill equation using NCATS in-house software.
Potency is the fitted concentration of half-maximal effect.

| SMILES | outcome | activity change, negative = inhibition | Potency |
| --- | --- | --- | --- |
| C=C[C@]1(C)C[C@@H](OC(=O)CSC2C[C@H]3CC[C@@H](C2)N3C)[C@]2(C)[C@H](C)CC[C@]3(CCC(=O)[C@H]32)[C@@H](C)[C@@H]1O (stereo not given in full) | inactive | – | – |
| NC(=O)NCCCC(NC(=O)Cc1ccccc1)C(=O)O (stereo not given) | – | 1.78% (inactive) | – |
| COc1ccccc1Oc1c(NS(=O)(=O)c2ccc(C)cn2)nc(-c2ccncc2)nc1OC | – | -0.065% (inactive) | – |
| C=Cc1ccc(O[C@@H]2O[C@H](CO[C@@H]3O[C@@H](C)[C@H](O)[C@@H](O)[C@H]3O)[C@@H](O)[C@H](O)[C@H]2O)cc1 | inactive [at 25.7 µM] | – | – |
| C[C@@H]1O[C@@H](OC(=O)Cc2ccccc2)[C@H](O)[C@H](O)[C@H]1O | – | -5.3% (inactive) | – |
| CC(C)[C@](O)(c1ccc2cc(OC(F)F)c(OC(F)F)cc2c1)c1cn[nH]n1 | – | 3.59% (inactive) | – |
| CCCC(=O)Nc1cccc(NC(=O)c2ccccc2Br)c1 | inactive | – | – |
| COC(=O)[C@H](c1ccccc1Cl)N1CCC2SC(=O)C=C2C1 (stereo not given in full) | – | -5.49% (inactive) | – |
| COCc1c(O)c(C(=O)O)c(C)c2c1OC(=O)c1c(C)cc(O)c(CO)c1O2 | – | -10.5% (inactive) | – |
| CC(C)CC(NC(=O)OCc1ccccc1)C(=O)NC(CC(C)C)C(=O)NC(CCC(=O)O)C(=O)Nc1ccc2ccccc2c1 (stereo not drawn) (Cbz-Leu-Leu-Glu-βNA; configuration not given here) | inactive | – | – |
| CC1=CC2=C(C)C(=O)[C@](C)(O)[C@H](O)C2=CO1 | inactive | – | – |
| CCc1nn(CCO)c(CC)c1Oc1cc(C#N)cc(C#N)c1 | inactive | – | – |
| O=C1OC(c2ccc(O)cc2)C(O)=C1Cc1ccccc1 (stereo not given) | – | -0.0975% (inactive) | – |
| CCC(C)C(C(=O)O)N1Cc2c(OCC=C(C)C)c(C)c(OC)c(C(=O)O)c2C1=O (stereo not given) | – | -0.21% [at 25.7 µM] (inactive) | – |
| O=C(O)CC/C=C\C[C@H]1CO[C@@H](c2ccccc2Cl)O[C@H]1c1ccccc1O | inactive | – | – |
| C[C@@H]1[C@H](O)[C@@H]2OC(=O)C3=C2[C@H](CCC3)[C@@]12C[C@@H](c1ccoc1)OC2=O | inactive | – | – |
| C=C1[C@H]2CCC3[C@]4(C)CCC[C@@](C)(C(=O)O)C4CC[C@]3(C2)[C@H]1OC(C)=O (stereo not given in full) | – | 0.701% (inactive) | – |
| O=C(OCC(O)CO[C@@H]1O[C@H](C(=O)O)[C@@H](O)[C@H](O)[C@H]1O)c1ccccc1 (stereo not given in full) | – | 2.49% (inactive) | – |
| COc1ccc(OC2OC(CO[C@@H]3O[C@@H](C)[C@H](O)[C@@H](O)[C@H]3O)C(O)C(O)C2O)cc1OC (stereo not given in full) | – | 1.36% [at 25.7 µM] (inactive) | – |
| COc1ccc(C(=O)NCc2cc(C(C)C)no2)cc1OC1CCN(C)CC1 | – | 0.043% (inactive) | – |

| SMILES | outcome | activity change, negative = inhibition | Potency |
| --- | --- | --- | --- |
| Cc1ccccc1-n1nc(-c2c(-c3ccc(F)cc3)nn3c2NC[C@@H](CO)C3)ccc1=O | – | -8.94% (inactive) | – |
| CC(=O)OC(C)(C)/C=C/C(=O)[C@](C)(O)C1[C@H](O)C[C@@]2(C)[C@@H]3CC=C4[C@@H](C[C@H](O[C@@H]5O[C@H](CO)[C@@H](O)[C@H](O)[C@H]5O)C(=O)C4(C)C)[C@]3(C)C(=O)C[C@]12C (stereo not given in full) | – | 2.46% [at 25.7 µM] (inactive) | – |
| CC(C)C1(O)NC(=O)C(CC2(O)c3ccccc3N3C(=O)C(C)(C)NC32)n2c1nc1ccccc1c2=O (stereo not given) | inactive [at 25.7 µM] | – | – |
| Cc1c(Cc2ccc3ccccc3n2)c2cc(F)ccc2n1CC(=O)O | inactive | – | – |
| CC(C)=CCC[C@](C)(O[C@@H]1O[C@H](CO)[C@@H](O)[C@H](O)[C@H]1O)[C@H]1CC[C@]2(C)[C@@H]1[C@H](O)CC1[C@@]3(C)CC[C@H](O)C(C)(C)C3[C@@H](O[C@@H]3O[C@H](CO)[C@@H](O)[C@H](O)[C@H]3O[C@@H]3O[C@@H](C)[C@H](O)[C@@H](O)[C@H]3O)C[C@]12C (stereo not given in full) | – | -2.06% [at 11.6 µM] (inactive) | – |
| CC(=O)[C@@H]1C[C@H](C(C)(C)O[C@@H]2O[C@H](CO)[C@@H](O)[C@H](O)[C@H]2O)CC[C@@]2(CO)OC(=O)C[C@@H]12 | inactive [at 25.7 µM] | – | – |
| COc1cccc(CN(C(=O)CC(C)(C)C)C2CC(C(=O)N3CCNCC3)N(Cc3ccc4c(c3)OCO4)C2)c1 (stereo not given) | – | 3.88% (inactive) | – |
| COC(=O)[C@@H](NC(=O)[C@H](CC(C)C)NC(=O)N(Cc1ccccc1)C[C@@H](O)[C@H](Cc1ccccc1)NC(=O)OC(C)(C)C)C(C)C | inactive [at 11.6 µM] | – | – |
| CC(NC(=O)c1ccccc1N)C(=O)O (stereo not given) | – | -1.56% (inactive) | – |
| CC1=C2C(=O)C=C(CO[C@@H]3O[C@H](CO)[C@@H](O)[C@H](O)[C@H]3O)[C@@H]2[C@H]2OC(=O)[C@H](C)[C@@H]2[C@@H](O)C1 | – | 0.471% [at 25.7 µM] (inactive) | – |
| CCC(C)C1NC(=O)C2CCCN2C(=O)C(CC(O)CO)OC(=O)CCNC(=O)C(C)N(C)C(=O)C(C(C)C)N(C)C1=O (stereo not given) (cyclo([X13]PI[NMeV][NMeA][βAla]); configuration not given here) | inactive [at 25.7 µM] | – | – |
| CC(=O)NC1C(OC2CCC3(C)C(CCC4(C)C3CC=C3C5CC(C)(C)CCC5(C(=O)O)C(O)CC34C)C2(C)C)OC(CO)C(O)C1O (stereo not given) | – | -10.9% [at 25.7 µM] (inactive) | – |
| O=C(NC1CCN(CC(F)(F)F)CC1)c1ccc(-c2cccc(F)c2)nc1 | inactive | – | – |
| Cc1c(F)cc(C(=O)NC2CC2)cc1-c1ccc(C(=O)NCC(C)(C)C)cn1 | – | -0.397% (inactive) | – |
| Cc1ccc2nc(NC(=O)CSc3nc4c(c(=O)n3-c3ccc(F)cc3)SCC4)sc2c1 | – | 1.14% (inactive) | – |
| CN1CCN(C2=Nc3ccccc3Nc3ccc(O)cc32)CC1 | inactive | – | – |
| COc1cc([C@@H](O[C@@H]2O[C@H](CO)[C@@H](O)[C@H](O)[C@H]2O)[C@@H]2CO[C@H](c3ccc(O)c(OC)c3)[C@H]2CO)ccc1O | – | -5.06% [at 25.7 µM] (inactive) | – |
| Oc1ccccc1-c1cc(-c2ccccc2F)[nH]n1 | – | – | 1690 nM (active) |
| CC(=O)c1[nH]cc(CCC(=O)O)c1CC(=O)O | – | 3.92% (inactive) | – |
| Oc1ccc(CC2NCCc3cc(O)c(O)cc32)cc1 (stereo not given) | inactive | – | – |
